Sampled rows, rich in hits. Any-hit rate of the full collection: about 2.4%.
Cruzain inh Det = qHTS Assay for Promiscuous and Specific Inhibitors of Cruzain (with detergent). purified cruzain, Z-FR-AMC fluorescence, 0.01% Triton. Potency, µM, hits mostly inhibitors. 0.43% of 200,000 active; further: nearly all actives have a fitted effect of over 40% in size
Target sequence (P25779 123-467 limits assumed): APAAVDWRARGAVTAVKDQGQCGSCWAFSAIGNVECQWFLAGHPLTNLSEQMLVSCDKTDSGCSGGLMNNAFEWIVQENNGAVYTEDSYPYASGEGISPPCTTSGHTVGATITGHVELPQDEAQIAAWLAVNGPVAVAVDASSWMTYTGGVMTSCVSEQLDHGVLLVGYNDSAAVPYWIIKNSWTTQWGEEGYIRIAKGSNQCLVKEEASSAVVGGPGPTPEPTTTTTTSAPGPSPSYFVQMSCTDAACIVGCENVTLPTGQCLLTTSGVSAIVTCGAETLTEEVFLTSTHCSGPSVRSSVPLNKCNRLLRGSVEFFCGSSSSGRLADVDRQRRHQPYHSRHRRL
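Detergent-containing run (0.01% Triton X-100) in acetate buffer pH 5.5 with 5 mM DTT: enzyme at 1.5 nM final, 15 min compound preincubation at room temperature, then 2 uM Z-FR-AMC substrate. Activity taken as 60 s fluorescence increase at 360/450 nm.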
Cruzain noTriton = qHTS Assay for Promiscuous and Specific Inhibitors of Cruzain (without detergent); Potency, µM, actives largely listed as inhibitors; 2.3% of 200,000 active; Cruzipain (Trypanosoma cruzi), P25779; purified cruzain, Z-FR-AMC fluorescence, no detergent; further: nearly all actives have a fitted effect of over 40% in size
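Detergent-free condition (0.00005% Triton X-100) in acetate buffer pH 5.5 with DTT. 1.5 nM enzyme and compound were pre-mixed 15 min, then 2 uM Z-FR-AMC substrate added; reaction progress from fluorescence change between first and third reads (60 s).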
Papain inh = qHTS Assay for Inhibitors of Papain: Counterscreen for Cruzain Assay. shares compounds with Cruzain inh Det. 41% of 410 active. purified papain, Z-FR-AMC fluorescence cleavage. Potency, µM, hits mostly inhibitors; further: nearly all actives have a fitted effect of over 35% in size
Large screens that a line does not name were inactive (follow-up assays come after a bar, where shown). The call rests on the fitted dose curve; in most records, active means well fitted curve in the direction sought with a large enough effect; inconclusive means small, poorly fitted or top-dose-only effect, or another doubt; inactive means no such curve, though single readings can be large; an effect the other way counts as inactive or inconclusive.

O=C(CCn1cnc2ccccc2c1=O)NCc1ccccc1	none
N#Cc1nc(Nc2cccc(-c3ccccc3)c2)nc(NC2CCCC2)n1	none (no result: Cruzain inh Det, Cruzain noTriton) | Papain inh 2.5µM
N#Cc1nc(Nc2cccc(F)c2)nc(NC2CCCC2)n1	none (no result: Cruzain inh Det, Cruzain noTriton) | Papain inh 0.32µM
CCCC(CCC)C(=O)NC1CC(=O)N(c2ccc3c(c2)OCCO3)C1 (configuration not stated)	none
CCOC(=O)c1ccc(OCC2c3cc(OC)c(OC)cc3CCN2C(=O)Cc2ccc(OC)c(OC)c2)cc1 (configuration not stated)	Cruzain noTriton inconclusive
O=C(c1ccco1)N1CCN(c2ncnc3c2[nH]c2ccc(Cl)cc23)CC1	Cruzain inh Det 14µM, Cruzain noTriton inconclusive | Papain inh inactive
COc1cc(-c2nn3c(-c4cc(-c5ccccc5)n[nH]4)nnc3s2)cc(OC)c1OC	none (no result: Cruzain inh Det, Cruzain noTriton) | Papain inh inactive
Cc1ccc2nc(/C(C#N)=C\c3ccc([N+](=O)[O-])o3)[nH]c2c1	Cruzain noTriton inconclusive
N#Cc1ccc(NC(=O)COC(=O)CNC(=O)C2CCCCC2)cc1	Cruzain inh Det 4µM, Cruzain noTriton 4µM | Papain inh inactive
Cc1oc(-c2ccc(C(=O)NCc3cccc(F)c3)cc2)nc1COc1ccccc1	none
CCOC(=O)c1cccc(NC(=O)CN2C(=O)CC(C)(C)Sc3ccccc32)c1	none
Cc1nc2cc(C(=O)OCC(=O)NC34CC5CC(CC(C5)C3)C4)ccc2n1-c1ccccc1	none
CCCn1c2ccc(F)cc2c2nnc(SCCN(CC)CC)nc21	Cruzain inh Det 4.5µM, Cruzain noTriton 4µM | Papain inh 25µM
CCc1cc2c(=O)[nH]c(-c3ccncc3)nc2s1	Cruzain inh Det 8.9µM, Cruzain noTriton inconclusive | Papain inh inactive
COc1ccc(-c2nc(CS(=O)CC(=O)NCc3ccc(F)cc3)c(C)o2)cc1OC (configuration not stated)	none
COCCNC(=O)C(OC(=O)c1cccs1)c1ccccc1 (configuration not stated)	none
Cc1ccc(NC(=O)CCc2nnc3n(CC(C)C)c(=O)c4ccccc4n23)cc1C	none
COc1ccc(NC(=O)CSc2nc3ccccc3cc2Cc2ccccc2)cc1	Cruzain noTriton inconclusive
Cc1ccc2nc(N3CCN(c4ccc(F)cc4)CC3)c3nnnn3c2c1	none
O=C(O)/C=C\C(=O)Nc1ccc2c(c1)C(=O)c1cc(F)ccc1-2	none
CC(=O)c1cccc(S(=O)(=O)N2CCN(c3ccccc3F)CC2)c1	none
CCOC(=O)C(C)Sc1nnc2ccc3ccccc3n12 (configuration not stated)	none
Cc1ccc(S(=O)(=O)NC(CC(N)=O)C(=O)O)cc1 (configuration not stated)	none
Cc1ccc(NC(=O)N2CCC3(CC2)Oc2ccccc2C(=O)N3Cc2ccc(F)cc2)cc1	Cruzain noTriton inconclusive
COc1ccc2[nH]c3c(NCCN4CCCCC4)ncnc3c2c1	Cruzain inh Det 16µM, Cruzain noTriton 13µM | Papain inh inactive
Cc1ccc(-c2nn3c(-c4cccc(Cl)c4)nnc3s2)cc1	Cruzain noTriton inconclusive
CCS(=O)(=O)c1ccc(C(=O)N2CCN(c3nc4c(OC)ccc(C)c4s3)CC2)cc1	Cruzain noTriton inconclusive
CC1=C(C(=O)N2CCCCC2)C(c2cccc(Cl)c2)n2c(nc3ccccc32)N1 (configuration not stated)	none
COC(=O)CS(=O)(=O)c1nnc([C@H](Cc2ccccc2)NC(=O)OC(C)(C)C)o1	Cruzain inh Det 7.1µM, Cruzain noTriton 10µM | Papain inh 5.6µM
O=C(CCC(=O)OCC(=O)c1ccc([N+](=O)[O-])cc1)NC1CCCCC1	none
Cc1ccccc1CN1c2ccccc2-c2nc(SCC(=O)Nc3cc(F)ccc3F)ncc2S1(=O)=O	none
Cc1ccc(CN2C(=O)CC(c3ccc(Cl)cc3)c3c(C)nn(-c4nc(C)cc(C)n4)c32)cc1 (configuration not stated)	Cruzain noTriton inconclusive
COc1ccccc1NC(=O)C(=O)N/N=C(\C)CC(=O)Nc1ccc(OCc2ccccc2)cc1	none
CCN1CCN(CCCNC(=O)c2cc3c(s2)-c2ccccc2OC3)CC1	Cruzain inh Det 28µM, Cruzain noTriton inconclusive | Papain inh 10µM
Cc1ccc(C(=O)NCC(=O)OCC(=O)c2cc(C)n(Cc3ccco3)c2C)cc1	none
NC(=S)n1[nH]c(-c2ccc([N+](=O)[O-])cc2)c(N=Nc2ccc(O)cc2)c1=O	Cruzain inh Det 0.35µM, Cruzain noTriton 0.63µM | Papain inh inactive
CS(=O)(=O)c1ccc2nc(NC(=O)c3cccc(NS(=O)(=O)c4ccc(F)c(F)c4)c3)sc2c1	none
CC(=O)c1cccc(NC(=O)c2cc(-c3ccc4c(c3)OCCO4)on2)c1	none
CCCC1=C/C(=C/c2ccc(-c3ccccc3OC)o2)C(=O)O1	Cruzain noTriton inconclusive
Cn1nc(C(=O)NCc2ccccc2Cl)c2c1-c1ccccc1SC2	none
Cc1ccc(C)c(CN2C(=O)c3ccccc3Sc3ccc(C(=O)NCc4ccc5c(c4)OCO5)cc32)c1	Cruzain noTriton 20µM | Papain inh inactive
O=C(N/N=C/c1cn(-c2ccccc2)nc1-c1ccccc1)c1ccco1	none
Cc1cc(/C=C2/NC(=O)N(Cc3ccccc3F)C2=O)c(C)n1-c1ccccn1	Cruzain noTriton inconclusive
Cc1ccc(-n2c(C)nc3c(cnn3-c3ccccc3C)c2=O)cc1F	none
CCOC(=O)c1c(N)sc2c1CCN(Cc1ccccc1)C2	Cruzain noTriton inconclusive
C=CCOC(=O)N[C@H](c1ccccc1)C(C(C)=O)C(C)=O	none
Cc1ccc(C)c(-c2nc3ccc(N)cc3[nH]2)c1	Cruzain noTriton inconclusive
CCCn1c2ccc(F)cc2c2nnc(SCCN3CCCCC3)nc21	Cruzain inh Det 2µM, Cruzain noTriton 2µM | Papain inh 13µM
CCC(C)NC(=O)c1ccc2nc(-c3ccco3)c(-c3ccco3)nc2c1 (configuration not stated)	none (no result: Cruzain inh Det, Cruzain noTriton) | Papain inh 16µM

Screening data (PubChem BioAssay)
